ST2 IL33 inh – IL1RL1 inhibition; actives 2.3% (n = 78,000); Q01638; AID 1259354; inhibition, % for hits at 17 µM; AlphaLISA ST2-Fc/biotin-IL-33 interaction, 1 h; in the data active means inhibition above about 30%
Target sequence (Q01638 whole entry, looked up): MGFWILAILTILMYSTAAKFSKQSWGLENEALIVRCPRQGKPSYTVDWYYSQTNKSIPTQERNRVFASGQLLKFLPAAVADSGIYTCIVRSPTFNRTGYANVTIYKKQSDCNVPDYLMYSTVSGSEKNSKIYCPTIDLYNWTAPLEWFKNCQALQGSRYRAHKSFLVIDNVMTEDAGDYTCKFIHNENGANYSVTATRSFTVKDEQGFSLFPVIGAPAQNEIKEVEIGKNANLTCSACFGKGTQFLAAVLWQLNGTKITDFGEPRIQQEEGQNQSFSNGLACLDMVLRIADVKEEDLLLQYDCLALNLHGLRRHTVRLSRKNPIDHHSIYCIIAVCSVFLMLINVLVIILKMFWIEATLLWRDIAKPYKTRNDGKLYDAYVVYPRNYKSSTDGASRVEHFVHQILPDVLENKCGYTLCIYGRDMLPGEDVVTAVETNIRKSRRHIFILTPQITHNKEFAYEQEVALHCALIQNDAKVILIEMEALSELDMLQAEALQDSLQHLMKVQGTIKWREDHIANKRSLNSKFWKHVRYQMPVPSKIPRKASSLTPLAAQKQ
* = called active by the depositor; i = inactive; ! = not confirmed by another sample. The entries come from a sample that favours hits as a whole.

SMILES	ST2 IL33 inh
COc1cc(OC)c(C=Nc2ccc(O)cc2)cc1Br	51%*
COc1ccc(/C=C/C(=O)NCC2Cc3cc(F)cc(-c4nc(C)cnc4C)c3O2)cc1OC (configuration not stated)	i
CCC1=NN(C(=O)c2cccnc2)C(O)(c2ccc(Br)cc2)C1 (configuration not stated)	i
N#CC1=C(N)SC(N)=C(C#N)C1c1ccc(Cl)cc1Cl	i
Cc1cccc(CN2CCC(c3nn(C)c(=O)n3Cc3ccccc3)CC2)n1	i
COc1ccc2nc(N3CCCC(C(=O)NC(C)C)C3)sc2c1 (configuration not stated)	i
COc1ccc(NC2CC(=O)N(c3cccc(Cl)c3)C2=O)cc1 (configuration not stated)	i
CN(C)S(=O)(=O)c1ccc(C(=O)N2CCN=C2SCc2ccccc2Cl)cc1	i
Cc1ccc(S(=O)(=O)Nc2cccc(Cl)c2)cc1	i
CCc1nc2c(sc3nc4c(cc32)COC(C)(C)C4)c(=O)n1CCN1CCOCC1	i
Cc1ccc(/C=C(\C#N)c2nc3ccc(C)cc3[nH]2)cc1	32%*
Cc1ccc(NC(=O)CC2SC(N)=NC2=O)c(Br)c1 (configuration not stated)	i
COc1cccc(Nc2cc(C)nc3c(C)cc(C)cc23)c1	i
Cc1cccc(CNC(=O)c2cccn2-c2nnc(N3CCCCC3)s2)c1	i
Cn1c(=O)c2c(nc(N3CCCC3)n2CCSc2ncccn2)n(C)c1=O	i
COc1ccccc1NC1=CC(=O)CC(c2ccccc2)C1 (configuration not stated)	i
COc1ccc(NC2CCCN(C(=O)/C=C/c3cccc(Cl)c3)C2)cc1OC (configuration not stated)	i
NC(=O)c1ccccc1NC(=O)CCC1CCCCC1	i
Cc1ccc(Nc2c(-c3ccco3)nc3cc(C)ccn23)cc1	i
CC(C(=O)O)C1Sc2ccccc2N(Cc2ccccc2F)C1=O (configuration not stated)	i
CC(C)(C)c1ccc(C(=O)Nc2sc3c(c2C(N)=O)CCCC3)cc1	i
CC1(C)CC(=O)C2=C(C1)OC1=C(C(=O)CC(C)(C)C1)C2c1cccc(Cl)c1Cl	i
CC(=O)c1ccc(N(CN2C(=O)c3ccc([N+](=O)[O-])cc3C2=O)C(C)=O)cc1	i
COc1ccc(OC)c(NS(=O)(=O)c2ccc(NS(=O)(=O)c3ccc(F)cc3)cc2)c1	i
CCN(CC)C(=O)[C@@H](C)[C@@H]1CC[C@@]2(C)CC[C@H](NS(C)(=O)=O)[C@@H](C)[C@@H]2[C@H]1O	i
SMILES	ST2 IL33 inh
COc1ccc(Br)cc1/C=C1N=C(/C=C/c2ccccc2OC)OC\1=O	i
O=C1C(=O)N(CCc2ccccc2)C(c2ccc3c(c2)OCO3)C1=C(O)c1ccccc1 (configuration not stated)	i
CN1C[C@@H](NC(=O)NC2CCCCC2)C[C@H]1c1nc(-c2ccc3c(c2)OCO3)no1	i
CCOc1ccc(N2C(=O)CC(Sc3nc4c(cc3C#N)CCCC4)C2=O)cc1 (configuration not stated)	i
Cc1ccc(N(C(=O)Cn2nnnc2N)C2(C(=O)Nc3c(C)cccc3C)CCCCC2)cc1	i
Cc1nn(C(=O)c2ccco2)c(C)c1Sc1ccccc1	i
COc1ccc(OC)c(/C=C2\C(=O)Nc3ccc(Br)cc32)c1	35%*
Cc1c(Cl)cccc1N=Cc1nc(-c2ccc(Cl)cc2)oc1O	33%*
O=c1[nH]c(/C=C\c2ccccc2Cl)c([N+](=O)[O-])c(=O)[nH]1	i
O=C(Nc1nc2ccc(Cl)cc2s1)c1ccccc1[N+](=O)[O-]	i
COc1cc(C(=O)N(c2ccc(C(C)C)cc2)C2C=CS(=O)(=O)C2)cc(OC)c1OC (configuration not stated)	i
COc1ccc(Nc2cc(C)nc(Nc3ccc(NC(=O)c4ccc(OC)cc4)cc3)n2)cc1	32%*
Cc1cc(-c2nn(C)c(Cl)c2C2NCCc3[nH]cnc32)no1 (configuration not stated)	i
O=C(CN(C1CCCCC1)S(=O)(=O)c1ccc(F)cc1)N1CCN(c2ccccc2F)CC1	i
Cc1ccc(S(=O)(=O)N2CCN(c3nc(-c4cccs4)cs3)CC2)cc1	32%*
CCOC(=O)C(C)Oc1ccc2oc(C)c(C(=O)OC)c2c1 (configuration not stated)	i
Cc1ccc(Cn2c(CCNC(=O)Nc3ccccc3Cl)nc3cccnc32)cc1	36%*

High-throughput results as filed in PubChem BioAssay.
